Calls of active or inactive are those of the source.
How the values were obtained:
[1] = E. coli DRC41 culture turbidity changes, primary screen, E. coli filamentation inducer project, strain DRC41, OD650, 48 h (AID 1152);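 further: E. coli MC1000 strain DRC41 lacking acrAB efflux pump and sulA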; conditions: E. coli DRC41 (acrAB sulA), higher = more signal, called active from +8 up or from −8 down
[2] = small-molecule binders of probe aLefty1, primary screen, biochemical, small-molecule microarray, 635/667 nm fluorescence (AID 1153); conditions: higher = more signal;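 further: score merges spot fluorescence with signal-to-noise ratio from the scanned slide images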
[3] = PSAC antagonists in infected red cells, primary screen, cell-based, P. falciparum Indochina, OD700, 1 h (AID 1154); conditions: P. falciparum Indochina infected RBC osmotic lysis, higher = more signal, called active from +8 up or from −8 down
[4] = PSAC antagonists in infected red cells, primary screen, cell-based, P. falciparum Indochina, OD700, 2 h (AID 1155);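 further: lysis reports solute entry through the parasite surface anion channel PSAC; channel blockers reduce lysis of infected cells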; conditions: P. falciparum Indochina infected erythrocytes, osmotic lysis OD700; higher = more signal, called active from +8 up or from −8 down
[5] = osmotic lysis modulators in infected erythrocytes, primary screen, PSAC antagonist project, cell-based, P. falciparum Indochina, OD700, 3 h (AID 1156); conditions: higher = more signal, called active from +8 up or from −8 down
[6] = PSAC antagonists in infected red cells, primary screen, cell-based, P. falciparum Indochina, OD700, 18 h (AID 1157); conditions: P. falciparum Indochina infected erythrocytes, osmotic lysis OD700, 18 h; higher = more signal, called active from +8 up or from −8 down
[7] = modulators of S6 phosphorylation in cells, primary screen, cell-based, A549, cytoblot, luminescence, serum-stimulated (AID 1158); conditions: A549 phospho-S6 cytoblot, 5 h, higher = more signal;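 further: serum-stimulated A549 lung adenocarcinoma cells; signal is phosphorylated S6 detected by cytoblot immunostaining with HRP secondary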
[8] = target: NADPH oxidase 2 (Homo sapiens) (UniProt P04839); test: NOX2-dependent H2O2 signal modulators, primary screen, NOX inhibitor project, cell-based, HEK293-NOX2, PMA-stimulated, Amplex Red fluorescence (AID 1159); conditions: 45 min, higher = more signal, called active from +8 up or from −8 down; further: test concentration not given here
[9] = target: NADPH oxidase 4 (Homo sapiens) (UniProt Q9NPH5); test: NOX4-dependent H2O2 signal modulators, primary screen, NOX inhibitor project, cell-based, HEK293-NOX4, tetracycline-induced, Amplex Red fluorescence (AID 1160); conditions: 45 min, higher = more signal, called active from +8 up or from −8 down
[10] = target: NADPH oxidase 5 (Homo sapiens) (UniProt Q96PH1); test: NOX5-dependent H2O2 signal modulators, primary screen, NOX inhibitor project, cell-based, HEK293-NOX5, Amplex Red fluorescence (AID 1161); conditions: HEK293-NOX5, ionomycin, 45 min, higher = more signal
[11] = A549 cell viability effects, profiling panel, calcein-AM fluorescence, 48 h, basal (AID 1162); conditions: higher = more signal; further: test concentration not given here
[12] = adipocyte viability effects, profiling panel, cell-based, 3T3-L1 adipocytes, calcein-AM fluorescence, 48 h, basal (AID 1163); conditions: 3T3-L1 adipocytes viability, higher = more signal; further: test concentration not given here
[13] = HepG2 cell viability effects, profiling panel, calcein-AM fluorescence, 48 h, basal (AID 1164); conditions: higher = more signal; further: test concentration not given here
[14] = MM1S cell viability effects, profiling panel, calcein-AM fluorescence, 48 h, basal (AID 1165); conditions: higher = more signal;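 further: viability of MM1S multiple myeloma cells under basal unstimulated conditions; test concentration not given here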
[15] = basal RPMI8226 viability, no added stimulus, profiling panel, cell-based, calcein-AM fluorescence, 48 h, PK04 Diversity Set (AID 1166); conditions: RPMI8226 myeloma viability, higher = more signal;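 further: cells grown under basal conditions without added stimulus; test concentration not given here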
[16] = basal HepG2 mitochondrial membrane potential changes, profiling panel, cell-based, JC-1 fluorescence, 24 h, 100 nL compound (AID 1167); conditions: higher = more signal; further: test concentration not given here
[17] = basal 3T3-L1 adipocyte mitochondrial potential changes, profiling panel, cell-based, JC-1 fluorescence, 3T3-L1 adipocytes, 24 h, 100 nL compound (AID 1168); conditions: JC-1 mitochondrial fluorescence, higher = more signal, called active from +8 up or from −8 down; further: test concentration not given here
[18] = basal RPMI8226 mitochondrial membrane potential changes, profiling panel, cell-based, JC-1 fluorescence, 24 h, 100 nL compound (AID 1169); conditions: RPMI8226 myeloma, JC-1 mitochondrial potential fluorescence, higher = more signal; further: test concentration not given here
[19] = basal MM1S mitochondrial membrane potential changes, profiling panel, cell-based, JC-1 fluorescence, 24 h, 100 nL compound (AID 1170); conditions: higher = more signal; further: test concentration not given here
[20] = A549 lung cancer cell viability effects, profiling panel, resazurin fluorescence, 24 h, PK04 Diversity Set (AID 1171); conditions: higher = more signal, called active from +8 up or from −8 down; further: test concentration not given here

NADPH oxidase 2 (Homo sapiens), sequence (P04839 whole entry, looked up): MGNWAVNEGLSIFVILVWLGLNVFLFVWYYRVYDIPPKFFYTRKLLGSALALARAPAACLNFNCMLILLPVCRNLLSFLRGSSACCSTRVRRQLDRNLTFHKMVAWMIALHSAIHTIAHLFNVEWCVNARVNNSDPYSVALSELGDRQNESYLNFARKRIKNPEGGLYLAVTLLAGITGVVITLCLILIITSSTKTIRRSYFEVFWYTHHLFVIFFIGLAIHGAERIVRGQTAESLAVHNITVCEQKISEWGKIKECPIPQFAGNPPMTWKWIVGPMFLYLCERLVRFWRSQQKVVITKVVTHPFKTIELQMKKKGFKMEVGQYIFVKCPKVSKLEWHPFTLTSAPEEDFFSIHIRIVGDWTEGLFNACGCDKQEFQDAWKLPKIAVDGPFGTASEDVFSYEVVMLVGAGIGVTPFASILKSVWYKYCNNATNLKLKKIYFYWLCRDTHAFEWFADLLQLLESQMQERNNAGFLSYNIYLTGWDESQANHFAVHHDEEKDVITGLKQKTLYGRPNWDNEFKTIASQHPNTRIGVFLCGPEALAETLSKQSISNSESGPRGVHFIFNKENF
NADPH oxidase 5 (Homo sapiens), sequence (Q96PH1 whole entry, looked up): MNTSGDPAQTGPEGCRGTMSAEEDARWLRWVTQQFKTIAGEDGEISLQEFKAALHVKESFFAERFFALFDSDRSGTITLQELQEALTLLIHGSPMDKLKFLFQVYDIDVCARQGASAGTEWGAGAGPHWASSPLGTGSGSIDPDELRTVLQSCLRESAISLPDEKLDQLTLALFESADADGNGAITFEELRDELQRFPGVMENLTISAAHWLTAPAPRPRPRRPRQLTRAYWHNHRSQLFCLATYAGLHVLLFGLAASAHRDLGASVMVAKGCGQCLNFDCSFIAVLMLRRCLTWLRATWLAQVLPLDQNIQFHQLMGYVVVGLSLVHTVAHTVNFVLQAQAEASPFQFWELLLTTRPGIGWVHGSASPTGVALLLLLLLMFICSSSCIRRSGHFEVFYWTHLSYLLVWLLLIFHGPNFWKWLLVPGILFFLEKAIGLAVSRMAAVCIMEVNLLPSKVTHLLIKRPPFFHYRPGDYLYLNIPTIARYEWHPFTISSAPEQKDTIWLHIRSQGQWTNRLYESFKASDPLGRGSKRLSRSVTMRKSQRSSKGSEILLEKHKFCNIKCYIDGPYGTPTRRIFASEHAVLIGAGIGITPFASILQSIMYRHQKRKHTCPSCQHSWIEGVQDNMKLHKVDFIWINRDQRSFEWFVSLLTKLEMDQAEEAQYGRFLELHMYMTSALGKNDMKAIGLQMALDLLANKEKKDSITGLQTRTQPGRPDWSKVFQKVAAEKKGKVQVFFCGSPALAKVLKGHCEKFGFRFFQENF
NADPH oxidase 4 (Homo sapiens), sequence (Q9NPH5 whole entry, looked up): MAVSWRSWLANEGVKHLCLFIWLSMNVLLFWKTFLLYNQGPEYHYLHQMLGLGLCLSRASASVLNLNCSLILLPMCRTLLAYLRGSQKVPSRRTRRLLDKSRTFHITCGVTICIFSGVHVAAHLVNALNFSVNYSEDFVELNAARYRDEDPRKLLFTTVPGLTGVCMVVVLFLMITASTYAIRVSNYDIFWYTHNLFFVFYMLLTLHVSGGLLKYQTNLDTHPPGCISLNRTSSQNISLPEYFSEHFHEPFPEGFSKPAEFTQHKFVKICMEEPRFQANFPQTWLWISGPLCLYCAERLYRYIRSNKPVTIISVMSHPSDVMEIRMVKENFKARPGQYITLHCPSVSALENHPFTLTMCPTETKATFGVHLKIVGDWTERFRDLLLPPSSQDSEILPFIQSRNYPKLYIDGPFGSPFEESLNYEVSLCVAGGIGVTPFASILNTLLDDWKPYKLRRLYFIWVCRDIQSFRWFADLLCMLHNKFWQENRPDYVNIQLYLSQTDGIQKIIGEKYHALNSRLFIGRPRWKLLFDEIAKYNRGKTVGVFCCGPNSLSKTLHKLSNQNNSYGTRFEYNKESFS

SMILES	z-score [1]	composite z-score [2]	z-score [3]	z-score [4]	z-score [5]	z-score [6]	z-score [7]	z-score [8]	z-score [9]	z-score [10]	z-score [11]	z-score [12]	z-score [13]	z-score [14]	z-score [15]	z-score [16]	z-score [17]	z-score [18]	z-score [19]	z-score [20]
COc1ccc(COC(=O)NN=C2C[C@@H](O)[C@@H](O)[C@@H]3[C@@H]4C(=O)N([C@@H](C)c5ccccc5)C(=O)[C@@H]4CC[C@@H]23)cc1	0.774 (inactive)	-0.102	0.823 (inactive)	-0.119 (inactive)	-0.667 (inactive)	-0.0631 (inactive)	-0.339	-0.247 (inactive)	1.01 (inactive)	-0.0473	-0.173	0.0685	-0.966	0.434	-1.26	-0.697	-0.132 (inactive)	-0.189	-0.369	0.0487 (inactive)
CO[C@H]1COC(=O)[C@H](C)COC(=O)[C@H](C)NC(=O)CC=C[C@H]1C	0.25 (inactive)	-0.101	0.212 (inactive)	0.0618 (inactive)	-0.0422 (inactive)	-0.186 (inactive)	0.0807	1.67 (inactive)	0.299 (inactive)	-0.42	-0.0718	0.996	-0.248	0.0627	0.286	0.708	0.475 (inactive)	-0.218	1.3	0.724 (inactive)
C=CC[C@@H]1C=C[C@H](ON=C(C)CCN2CCCc3nc(C)c(C)cc32)[C@@H](CO)O1	0.579 (inactive)	0.97	3.7 (inactive)	0.327 (inactive)	0.206 (inactive)	0.562 (inactive)	-1.04	-0.297 (inactive)	-0.0344 (inactive)	-0.473	0.226	-0.0137	0.0526	-2.03	-1.06	-0.276	0.0489 (inactive)	-0.989	-0.455	-0.246 (inactive)
COC(=O)[C@H](C)NC(=O)CCC1CC(OC(=O)NCCc2ccc(F)cc2)CC2(CCCC(COC(=O)NCCOc3ccccc3)O2)O1 (stereo not given in full)	-0.651 (inactive)	0.0169	-1.23 (inactive)	-0.257 (inactive)	0.189 (inactive)	0.199 (inactive)	0.0246	0.749 (inactive)	0.622 (inactive)	0.382	0.401	-0.506	0.696	0.546	-0.475	1.17	0.00171 (inactive)	0.606	-0.0736	0.579 (inactive)
